Assay outcomes deposited in PubChem BioAssay by National Center for Advancing Translational Sciences (NCATS).
LDHA inh – qHTS assay for inhibitors of human lactate dehydrogenase. purified LDHA, NADH/diaphorase-resazurin fluorescence; stronger effect = lower value. activity change, % (values are at about 110 or 230 µM). hit rate 0.15% among 480,000; in the data active means activity change below about -30%; inconclusive means mostly about -25% to -30%;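 further: plate controls were DMSO wells for no effect and wells without enzyme for full effect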
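Remaining NADH was detected by diaphorase (0.133 mg/mL) converting 37 µM resazurin to fluorescent resorufin, read at 0 and 20 minutes. The preceding 5-minute room-temperature reaction used 2 nM LDHA, 0.2 mM sodium pyruvate and 0.06 mM NADH at pH 7.4.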
TDP1 cell CPT – qHTS for Inhibitors of human tyrosyl-DNA phosphodiesterase 1 (TDP1): qHTS in cells in presence of CPT | chicken DT40 Tdp1-/-;hTDP1 cells + 20 nM CPT, ATP luminescence, 48 h | Potency, µM (doses to about 46.2 µM), for the others: at the top dose activity change, negative = growth inhibition, actives largely listed as inhibitors | hit rate 12% among 420,000 | AID 686979, 2013; further: potency means the concentration at half of the fitted maximal effect; nearly all actives have a fitted effect of over 55% in size
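Cell growth measured by CellTiter-Glo luminescence after a minimum 48 h, 37 C compound exposure with 20 nM CPT in Tdp1-knockout DT40 cells stably expressing hTDP1, seeded 400/well; qHTS titration format.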
TDP1 cell noCPT – qHTS for Inhibitors of human tyrosyl-DNA phosphodiesterase 1 (TDP1): qHTS in cells in absence of CPT; DT40 Tdp1-/- hTDP1 cells, no CPT, ATP luminescence, 48 h; Potency, µM (highest dose often 46.2 µM), without a hit: at the top dose activity change, negative = growth inhibition, actives largely listed as inhibitors; hit rate 15% among 420,000; AID 686978, 2013; further: potency means the concentration at half of the fitted maximal effect; nearly all actives have a fitted effect of over 55% in size
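Growth of hTDP1-complemented DT40 Tdp1-knockout cells is measured by ATP luminescence after at least 48 hr compound exposure at 37 °C, with DMSO substituting for the 20 nM CPT used in the parallel screen.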
IL1B secr inh – qHTS for Inhibitors of Inflammasome Signaling: IL-1-beta AlphaLISA Primary Screen; THP-1 LPS/ATP IL-1B secretion, AlphaLISA, 16 h; stronger effect = lower value; activity change, % at 57.5 µM; hit rate 4.7% among 360,000; AID 743279, 2014; in the data active means activity change below about -50%; inconclusive means mostly about -30% to -49%
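Secreted IL-1B measured by AlphaLISA bead assay after 16 h compound exposure of THP-1 cells; compounds (final up to 57.5 uM) added 1 h before LPS (250 ng/mL) and ATP (1.25 mM) stimulation; lower signal means less secretion.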
RORgamma inh – qHTS for inhibitors of ROR gamma transcriptional activity | AID 2551, 2010 | Nuclear receptor ROR-gamma (Mus musculus), P51450 | Potency, µM (highest dose often 53.6 µM), for the others: at the top dose activity change, negative = inhibition, hits mostly inhibitors | hit rate 5.4% among 310,000 | Drosophila S2 Gal4-RORgamma UAS-luciferase reporter, 20 h; further: potency means the concentration at half of the fitted maximal effect; nearly all actives have a fitted effect of over 60% in size
Target sequence (P51450 whole entry, looked up, the tested form may be a part): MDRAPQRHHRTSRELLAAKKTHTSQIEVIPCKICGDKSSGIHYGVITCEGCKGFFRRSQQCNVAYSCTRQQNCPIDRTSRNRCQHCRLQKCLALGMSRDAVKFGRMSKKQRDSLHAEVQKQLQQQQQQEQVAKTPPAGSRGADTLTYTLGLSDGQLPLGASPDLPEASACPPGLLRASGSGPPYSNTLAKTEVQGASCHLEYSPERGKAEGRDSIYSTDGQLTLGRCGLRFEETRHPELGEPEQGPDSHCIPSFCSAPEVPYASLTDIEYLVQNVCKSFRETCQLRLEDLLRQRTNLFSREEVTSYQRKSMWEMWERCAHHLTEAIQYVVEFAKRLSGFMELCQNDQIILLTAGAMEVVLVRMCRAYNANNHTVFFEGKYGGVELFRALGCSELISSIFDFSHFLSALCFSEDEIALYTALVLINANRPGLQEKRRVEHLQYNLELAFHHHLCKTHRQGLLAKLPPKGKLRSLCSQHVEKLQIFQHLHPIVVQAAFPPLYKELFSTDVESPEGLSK
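Compounds are pin-transferred onto Drosophila Schneider cells expressing a copper-inducible Gal4–ROR gamma transactivation domain fusion. After 1 hr, copper sulfate is added to 700 uM final; luciferase is read 20 hr later.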
Gal4-VP16 FLuc – VP16 counterscreen qHTS for inhibitors of ROR gamma transcriptional activity. Drosophila S2 Gal4-VP16 UAS-luciferase, luminescence, 20 h. Potency, µM (top dose mostly 53.6 µM), inactives show at the highest dose activity, negative = inhibition, actives largely listed as inhibitors. hit rate 3.5% among 310,000;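 further: Gal4-VP16 expression switched on by copper sulfate through the metallothionein promoter; potency means the concentration at half of the fitted maximal effect; nearly all actives have a fitted effect of over 50% in size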
* = called active by the depositor; ? = inconclusive; . = no result shown. Most compounds without a hit are left out; they make up all but 18% or so of the library. Unless noted, the call rests on the fitted dose curve; in most records, active means well fitted curve in the direction sought with a large enough effect; inconclusive means small, poorly fitted or top-dose-only effect, or another doubt; inactive means no such curve, though single readings can be large; an effect the other way counts as inactive or inconclusive. Unless noted, on the % scale 0 is the no-effect control and ±100 the full control effect.

SMILES	LDHA inh	TDP1 cell CPT	TDP1 cell noCPT	IL1B secr inh	RORgamma inh	Gal4-VP16 FLuc
CCOc1ccc(/C(O)=C/C(=O)C(=O)Nc2ccc(S(=O)(=O)NC(C)=O)cc2)cc1	4.6	25.9µM*	-18.5%	0.0	-10.3%	-0.9%
CC(=O)N1CCN(c2nnc(-c3ccccc3)c3ccccc23)CC1	0.9	-10.8%	3.3%	0.0	13.7%	2.5%
O=C(CSc1nc2c(oc3ccccc32)c(=O)n1Cc1ccco1)Nc1ccccc1	0.1	-14.0%	-18.9%	.	.	.
O=C(O)c1ccccc1/C=N/n1c(C2CCCCC2)n[nH]c1=S	-4.1	-7.9%	-2.0%	6.4	-17.3%	-5.1%
Cn1nc(C(=O)OCCOc2ccccc2Cl)c2ccccc2c1=O	5.2	.	.	.	.	.
CC(C)c1ccc(S(=O)(=O)N2CCN(C(=O)c3cncn3-c3ccc(F)cc3)CC2)cc1	-18.6	.	.	.	.	.
CC(=O)N1CCN(C(=O)/C(C#N)=C/c2ccc3c(c2)OCO3)CC1	1.5	3.7%	4.6%	1.8	-41.6%	-8.5%
Cn1nc(C(=O)NCC(C)(c2ccccc2)c2ccccc2)c2ccccc2c1=O	10.2	.	.	.	.	.
CC(C)(C)c1ccc(CSc2nnc(-c3ccccn3)n2Cc2ccco2)cc1	-1.3	?	?	-93.7*	?	7.08µM*
CN1CCN(CN2C(=O)C(O)(CC(=O)c3ccccn3)c3ccccc32)CC1 (stereo not given)	5.0	.	.	.	.	.
Cc1[nH]n(-c2ccccc2)c(=O)c1/C=N/n1c(C)nc2ccccc2c1=O	-9.2	?	?	14.5	5.62µM*	?
CS(=O)(=O)N(CC(=O)NCc1ccccc1Cl)C1CCCCC1	-2.6	-13.0%	?	1.4	?	-5.1%
Cc1ccc(C)c(OCCCCCn2ccnc2)c1	-7.4	?	?	-11.5	8.91µM*	-29.7%
N#C/C(=C/c1ccccc1Cl)c1nc(-c2cc3ccccc3oc2=O)cs1	-0.4	-1.5%	-0.2%	.	.	.
O=C(O)c1ccc(NC(=S)NC(=O)c2cccc(COc3ccccc3)c2)cc1	-3.0	-26.4%	3.3%	-54.5*	41.4%	3.9%
O=C(c1sc2cc([N+](=O)[O-])ccc2c1Cl)N1CCCCC1	-5.3	-2.4%	?	?	44.8%	?
COc1ccc(S(=O)(=O)NCc2ccccn2)cc1NC(=O)c1ccc(Cl)cc1	-6.2	?	16.4µM*	-13.5	.	.
COc1ccccc1N1CCN(C(=O)CSc2nnc3c(=O)n(-c4cccc(F)c4)ccn23)CC1	-4.3	.	.	.	.	.
CCc1ccc(CNC(=O)C2CCCN(c3nnc(C)c4c(C)n(-c5ccc(OC)cc5)nc34)C2)cc1 (stereo not given)	3.3	4.61µM*	3.26µM*	.	.	.
COc1ccc(C2c3c(n(C)c4ccccc34)C(=O)N2CC(=O)Nc2cc(Cl)ccc2C)cc1 (stereo not given)	-2.5	?	20.6µM*	.	.	.
CCOc1ccc(-n2c(SCC(=O)Nc3cc(C)ccc3C)nc3c([nH]c4ccccc43)c2=O)cc1	-1.1	13µM*	16.4µM*	.	.	.
COc1cccc(NC(=O)NOCc2ccccc2)c1	3.4	.	.	.	.	.
CCOC(=O)c1c(C)[nH]c(C)c1S(=O)(=O)N1CCN(c2ccc([N+](=O)[O-])cc2)CC1	-5.1	?	13µM*	-3.6	25.6%	2.2%
Cc1nn(CCC(=O)NNC(=S)Nc2ccc(F)cc2)c(C)c1Br	-7.8	?	?	16.9	0.891µM*	?
O=S(=O)(NCCc1nnc2ccc(SCc3cccnc3)nn12)c1ccccc1	3.1	-11.9%	-9.5%	-6.7	20.8%	-4.3%
SMILES	LDHA inh	TDP1 cell CPT	TDP1 cell noCPT	IL1B secr inh	RORgamma inh	Gal4-VP16 FLuc
CCOc1ccc(-c2noc(-c3nnn(-c4ccccc4OCC)c3N)n2)cc1	2.3	.	.	.	.	.
Cc1cc(CS(=O)(=O)Cc2cccc(Cl)c2)no1	3.8	.	.	.	.	.
CC1=C(C(=O)Nc2ccccc2C)C(c2cccs2)n2nc(SCc3ccccc3)nc2N1 (stereo not given)	-3.0	20.6µM*	20.6µM*	.	.	.
CC1CCCN(C(=O)c2cccc(S(=O)(=O)N3CCCc4ccccc43)c2)C1 (stereo not given)	2.2	10.3µM*	10.3µM*	-14.6	.	.
CC(C)Cc1nc2sc3c(c2c(=O)n1N)CC(C)(C)OC3	-8.2	18.4µM*	10.3µM*	-3.6	?	-13.5%
Cc1ccc(NC(=O)C(=O)NCC(c2cccnc2)N2CCN(c3ccccc3F)CC2)cc1Cl (stereo not given)	3.4	20.6µM*	23.1µM*	.	.	.
CCN(CC)c1ccc(/C=C/c2ccnc3ccccc23)cc1	3.9	?	17.8µM*	.	.	.
COc1cccc(C(=O)NN2c3ccccc3CCc3ccccc32)c1	-8.8	20.6µM*	10.3µM*	9.5	?	?
CCN(CC)S(=O)(=O)c1ccc(-c2nc(C#N)c(NCC(C)C)o2)cc1	0.2	.	.	.	.	.
CCOC(=O)CN1NC2(CCCCCCC2)NC1=S	-1.7	12.3%	4.0%	30.8	3.98µM*	-17.8%
CN1CCN(CCCNC(=O)c2ccc3c(Cl)c4c(nc3c2)CCCC4)CC1	-1.8	?	20.6µM*	-55.9*	-0.1%	-9.3%
CC1C(=O)CCN(C2CC2)C1C (stereo not given)	3.7	.	.	.	.	.
CCOCCCN(C(=O)Cn1nnc(-c2ccc(C)o2)n1)C(C(=O)NC1CCCC1)c1ccco1 (stereo not given)	-1.4	3.9%	-8.3%	-12.5	0.8%	2.6%
CCc1ccc(/C(C)=N/NC(=O)c2csc(CC)c2)cc1	5.4	.	.	.	.	.
Cc1cc(C)cc(C(=O)N(c2ccccn2)C(C)c2ccco2)c1 (stereo not given)	-11.1	?	14.6µM*	12.3	12.8%	-2.7%
COc1cccc(C(=O)/C(=C/c2ccncc2)c2nc3ccccc3o2)c1	-0.2	.	.	.	.	.
